Only some compounds are listed: those with a hit (about 14% of all), similar ones and a draw of the others.
Pf growth 96h: Primary qHTS for delayed death inhibitors of the malarial parasite plastid, 96 hour incubation; P. falciparum luciferase reporter growth, 96 h; Potency, µM (series often up to 28.7 µM), inactives show top-dose activity change, negative = inhibition, hits mostly inhibitors; 320,000 compounds, 6.9% hits; note: potency is the fitted concentration of half-maximal effect
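Readout is luminescence from an integrated firefly luciferase in P. falciparum. Red cells, 2% hematocrit and 0.05% parasitemia final, were cultured with compound through two parasite generations (96 hours) at 37 C, 5% CO2.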
HCV inh: qHTS Assay for Inhibitors of Hepatitis C Virus (HCV); Huh7.5.1 HCVcc-Cre infection, luciferase reporter, 44 h; Potency, µM (series often up to 41.8 µM), without a hit: at the highest dose activity change, negative = inhibition, usual class: inhibitors; 340,000 compounds, 3.4% hits; AID 651820, 2012; note: potency is the fitted concentration of half-maximal effect
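Cells seeded at 1,000/well and cultured 4 h, then compounds added followed by HCVcc-Cre virus (~0.5 moi). After 44 h further culture, luciferase substrate was added, plates held 15 min at room temperature, and luminescence read for 15 sec.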
Pf growth 48h: Primary qHTS for delayed death inhibitors of the malarial parasite plastid, 48 hour incubation | P. falciparum luciferase growth in erythrocytes, 48 h | Potency, µM (doses to about 28.7 µM), without a hit: top-dose activity change, negative = inhibition, hits mostly inhibitors | 310,000 compounds, 5.9% hits | AID 504832, 2011; note: potency is the fitted concentration of half-maximal effect
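Here the parasites carry a stable luciferase gene and grow inside erythrocytes in Albumax-based RPMI medium with compound for one erythrocytic cycle. Activity is scored as loss of luminescent signal.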
HCMV antiviral: qHTS Assay for inhibitors of the human cytomegalovirus (HCMV); activity change, negative = inhibition, % at 57.5 µM; 410,000 compounds, 4.5% hits; AID 1259415, 2018; HFF cells, HCMV-luciferase reporter, 72 h; stronger effect = lower value; in the data active = activity change below about -60%; inconclusive = no clear call, values can overlap the other calls; inactive = above about -39%
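Inhibition of viral replication was scored as loss of reporter luminescence in HFFs infected with HCMV-luciferase (MOI 1 PFU/cell) for 72 h; compounds tested at 2 doses, normalized to buffer and Salinomycin controls.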
Marburg entry inh: qHTS for inhibitors of binding or entry into cells for Marburg Virus; Marburg virus pseudotyped entry inhibition, cell reporter; Potency, µM (titrated, usually from 37.8 µM), inactives show top-dose activity change, negative = inhibition, actives largely listed as inhibitors; 300,000 compounds, 1.8% hits; calls by dose curve; tested in HEK293 cells; note: potency is the fitted concentration of half-maximal effect
LASV entry inh: qHTS for Inhibitors of binding or entry into cells for Lassa Virus | Lassa virus pseudotype entry inhibition, cell reporter | Potency, µM (doses to about 37.9 µM), without a hit: top-dose activity change, negative = inhibition, usual class: inhibitors | 300,000 compounds, 1.2% hits; calls by dose curve; tested in HEK293 cells; note: potency is the fitted concentration of half-maximal effect; nearly all actives have a fitted effect of over 50% in size
* = called active by the depositor; [ ] = dose if it differs, or a comment. Unless noted, calls come from the whole dose curve; as a rule, active = well fitted inhibition curve with a large enough effect; inconclusive = small, poorly fitted or top-dose-only effect, or another doubt; inactive = no such curve, though single readings can be large or run the other way. % is set by controls: 0 for no effect and ±100 for the full control effect.

How did CCOC(=O)N1CCC(N2Cc3cccc(C(=O)N4CCN(c5cccc(Cl)c5)CC4)c3C2=O)CC1 do in these assays?
Pf growth 96h: inconclusive; HCV inh: -3%; Pf growth 48h: -13%; HCMV antiviral: inconclusive

Results for COc1ccc(C(C)=O)cc1CSc1nnc(SCc2cc(C(C)=O)ccc2OC)s1 ?
Pf growth 96h: inconclusive; HCV inh: 0%; Pf growth 48h: inconclusive; HCMV antiviral: -22; Marburg entry inh: inconclusive; LASV entry inh: inconclusive

What do the screens show for `CCOc1ccccc1CNC(=O)CCC(=O)N1CCSc2ccccc21`?
HCMV antiviral: -75*; LASV entry inh: -3%[46.1 µM]

Results for CCOc1ccc(NC(=O)CN(C)Cc2ccc3c(c2)OCO3)cc1S(=O)(=O)N1CCCC1 ?
Pf growth 96h: 3.3µM*; HCV inh: inconclusive; Pf growth 48h: inconclusive; HCMV antiviral: -6

What do the screens show for `NC(=O)c1ccsc1NC(=O)c1ccc(S(=O)(=O)N2CCCc3ccccc32)cc1`?
Pf growth 96h: 10µM*; HCV inh: 11µM*; Pf growth 48h: inconclusive; HCMV antiviral: -71*; Marburg entry inh: inconclusive; LASV entry inh: inconclusive

Results for CC1CN(C(=O)c2cc3cc(Br)ccc3[nH]2)CC(C)O1 (stereo not drawn) ?
Pf growth 96h: inconclusive; HCV inh: 3%; Pf growth 48h: 12µM*; HCMV antiviral: -21; Marburg entry inh: 5%; LASV entry inh: 1%

Results for Cc1ccccc1NC(=O)c1ccc(C)c(S(=O)(=O)N2CCN(C)CC2)c1 ?
Pf growth 96h: 18%; HCV inh: 13%; Pf growth 48h: -24%; HCMV antiviral: 14

How did CCOC(=O)c1sc(NC(=O)CCN2CC(C)OC(C)C2)c(C(=O)OCC)c1C (stereo not drawn) do in these assays?
Pf growth 96h: -18%; Marburg entry inh: 4%

What do the screens show for `CCN(CC)c1ccc(NC(=O)c2cnccn2)cc1S(=O)(=O)Nc1ccc(OC)cc1`?
Pf growth 96h: inconclusive; HCV inh: 8.9µM*; Pf growth 48h: inconclusive; HCMV antiviral: -32; Marburg entry inh: inconclusive; LASV entry inh: inconclusive

How did O=C(Nc1ccc(F)cc1)c1cccc(N2CCCS2(=O)=O)c1 do in these assays?
HCMV antiviral: 2; LASV entry inh: inconclusive

How did Cc1[nH]c2ccccc2c1SCc1nnc(SCc2ccc(Cl)cc2)n1C do in these assays?
Pf growth 96h: inconclusive; HCV inh: 11µM*; Pf growth 48h: 15µM*; HCMV antiviral: -12; Marburg entry inh: inconclusive; LASV entry inh: inconclusive

How did COc1ccccc1Nc1c2c(nc3ccc(NC(=O)c4ccccc4F)cc13)CCCC2 do in these assays?
HCMV antiviral: -100*; Marburg entry inh: 3.2µM*; LASV entry inh: inconclusive

Results for Cc1ccc(-n2nnnc2SCC(=O)Nc2cccc(NC(=O)c3ccco3)c2)cc1C ?
Pf growth 96h: -14%; HCV inh: 7.9µM*; Pf growth 48h: -15%; HCMV antiviral: inconclusive; Marburg entry inh: inconclusive; LASV entry inh: -18%

What do the screens show for `CCOC(=O)N1CCN(C(=O)C2CCN(S(=O)(=O)c3c(C)cc(C)cc3C)CC2)CC1`?
Pf growth 96h: inconclusive; HCV inh: -14%; HCMV antiviral: -107*; Marburg entry inh: 11%; LASV entry inh: inconclusive

How did Cc1cc(N2CCN(C(=O)c3ccco3)CC2)n2ncnc2n1 do in these assays?
Pf growth 96h: 0%; HCV inh: 10%; Pf growth 48h: 0%; HCMV antiviral: 11; Marburg entry inh: -6%; LASV entry inh: -4%

What do the screens show for `CCOC(=O)c1c(NC(=O)c2cccs2)sc2c1CC(C)(C)OC2`?
Pf growth 96h: 25%; HCV inh: 7.9µM*; Pf growth 48h: inconclusive; HCMV antiviral: -34; Marburg entry inh: inconclusive; LASV entry inh: -11%

How did Cc1c(C(=O)Nc2ccc(C(C)C)cc2)sc2nc[nH]c(=O)c12 do in these assays?
HCMV antiviral: 57; LASV entry inh: inconclusive

How did CN1/C(=C\C=C2C(=O)NC(=S)NC2=O)C(C)(C)c2ccccc21 do in these assays?
Pf growth 96h: -7%; HCV inh: -23%; Pf growth 48h: 16%; HCMV antiviral: -20; Marburg entry inh: inconclusive; LASV entry inh: -22%[46.1 µM]

How did NCC(=O)NCC(=O)NC[C@H]1O[C@@H](n2cnc3c(N)ncnc32)[C@H](O)[C@@H]1O do in these assays?
HCV inh: 25%; HCMV antiviral: -24

What do the screens show for `CCOC(=O)N1CCN(c2ccc(S(=O)(=O)N3CCOCC3)cn2)CC1`?
HCV inh: 10%; HCMV antiviral: -15; Marburg entry inh: inconclusive; LASV entry inh: 0%

Results for COC(=O)C1=C(C)N(Cc2ccccc2)C(=NCCc2cccnc2)NC1c1ccc(Br)cc1 (stereo not drawn) ?
Marburg entry inh: 4%[14.2 µM]; LASV entry inh: inconclusive

How did C[C@H]1COc2cccc(N(C)CCO)c2S(=O)(=O)N1 do in these assays?
HCMV antiviral: -33

What do the screens show for `COc1cc2c(cc1OC)C(C)N(C(=O)c1cc(C)on1)CC2` (stereo not drawn)?
Pf growth 96h: -6%; HCV inh: 2%; Pf growth 48h: 60%; HCMV antiviral: -66*; Marburg entry inh: -25%; LASV entry inh: inconclusive

What do the screens show for `COc1cc(SC#N)ccc1N=Cc1c(C)[nH]n(-c2ccc(C)c(C)c2)c1=O`?
Pf growth 96h: -28%; HCV inh: inconclusive; Pf growth 48h: 5.2µM*; HCMV antiviral: -65*; Marburg entry inh: inconclusive; LASV entry inh: 11µM*

How did COCCN(C(=O)COC(=O)c1ccccc1Nc1ccccc1)c1c(N)n(Cc2ccccc2)c(=O)[nH]c1=O do in these assays?
Pf growth 96h: 9.3µM*; HCV inh: inconclusive; Pf growth 48h: inconclusive; HCMV antiviral: -21; Marburg entry inh: inconclusive; LASV entry inh: inconclusive

Results for COC(=O)[C@@]1(Cc2ccc(F)cc2)[C@@H]2[C@@H](CC(=O)[C@H]2CC(=O)C(=O)N(C)C)CN1C(=O)c1ccccc1 ?
Pf growth 96h: 9.3µM*; HCV inh: 0%[8.37 µM]; Pf growth 48h: -23%; Marburg entry inh: -10%; LASV entry inh: -26%

How did CN(C(=O)c1ccc(OC2CCN(CCc3ccccc3)CC2)cc1)C1CCOCC1 do in these assays?
Pf growth 96h: 9.3µM*; HCV inh: 15%; Pf growth 48h: -2%; HCMV antiviral: inconclusive
